The supplement of paper PMC10849652
Of roughly 8,800 targets only a part is listed; those with a hit were picked by preference. About 0.5% of all pairs of compound and target were hits.

Legend:
Assay in all cases: log2 fold change, soluble protein after heating vs DMSO (PISA); higher = thermal stabilisation; K562 lysate, 10 uM; active = over 0.2 and 3.5 SD of the protein, either way, in both replicates (recomputed)
[1] = compound: C#Cc1cccc(Nc2ncnc3cc(OCCOC)c(OCCOC)cc23)c1 [erlotinib]
How it was run: (§1)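 Dounce homogenisation of K562 pellets in PBS pH 7.4 with 1 mM MgCl2 produced a crude extract, used at 1 mg/mL protein. Exposure to 10 μM compound lasted 30 min, and aliquots were then heated for 3 min across 48°C-58°C, pooled and brought to 0.5% NP-40 at 4°C. The supernatant after 21,000xg for 90 min was quantified by TMTpro 16plex LC-MS/MS with channel sums equalised. Duplicate values are given as log-two fold change in thermal stability relative to solvent controls.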

[2] = compound: C/C(=N\NC(=O)C1=CC(=CC=C1)S(=O)(=O)N2CCOCC2)/C3=C(C=CC(=C3)Cl)O
How it was run: as §1

[3] = compound: C1=CC(=CC=C1C2=NC3=C(N2)C=C(C=C3)C(=O)N)OC4=CC=C(C=C4)Cl
How it was run: as §1

[4] = compound: C1=CC2=C(C=CC(=C2)/C=C\3/C(=O)NC(=NCC4=CC=CS4)S3)N=C1
How it was run: as §1

[5] = compound: C1=CC2=NC=CN=C2C=C1/C=C/3\C(=O)NC(=O)S3
How it was run: as §1

[6] = compound: C1=CC=C(C=C1)C2=NC(=C(N2)C3=CC=NC=C3)C4=CC(=C(C=C4)Cl)O
How it was run: as §1

[7] = compound: C1=CC=C2C(=C1)C3=NNC4=CC=CC(=C43)C2=O
How it was run: as §1

[8] = compound: C1CCN(C1)C(=O)NC2=CC=CC(=C2)NC3=NC=C(C(=N3)NCCC4=CN=CN4)Br
How it was run: as §1

[9] = compound: C1CN(CCC1(CC2=CC=C(C=C2)Cl)N)C3=NC=NC4=C3C=CN4
How it was run: as §1

[10] = compound: C1COCCN1CCN2C3=CC=CC=C3N=C2NC(=O)C4=CC(=CC=C4)[N+](=O)[O-] [IRAK-1-4 Inhibitor I]
How it was run: as §1

[11] = compound: C=CC(=O)N1CCC[C@@H](n2nc(-c3ccc(Oc4ccccc4)cc3)c3c(N)ncnc32)C1 [ibrutinib]
How it was run: as §1

[12] = compound: CC(=O)c1cnc2ccc(-c3cc(Cl)c(O)c(Cl)c3)nc2c1N[C@H]1CC[C@H](CN(C)C)CC1
How it was run: as §1

[13] = compound: CC(C)(C)Cn1c(N)nc2ccc(-c3[nH]c(C(C)(C)C)nc3-c3ccc(F)cc3)nc21 [ralimetinib]
How it was run: as §1

[14] = compound: CC(C)(O)CC(=O)NCCn1ccc2ncnc(Nc3ccc(Oc4cccc(C(F)(F)F)c4)c(Cl)c3)c21
How it was run: as §1

[15] = compound: CC(C)C1=C2N=C(C=C(N2N=C1)NCC3=CC=CC=C3)NCCCCCCN
How it was run: as §1

[16] = compound: CC1=C(C(CC(=O)N1)C2=CC=C(C=C2)C(F)(F)F)C(=O)NC3=C(C=C4C(=C3)C=NN4)F
How it was run: as §1

[17] = compound: CC1=C(C2=C(C=C1)C(=O)C3=CC=CC=C3N2CCCN)C
How it was run: as §1

[18] = compound: CC1=C(C=C(C=C1)NC(=O)C2=CC(=CC=C2)C(C)(C)C#N)NC3=CC4=C(C=C3)N=CN(C4=O)C
How it was run: as §1

[19] = compound: CC1=C(C=C(C=C1)NC(=O)C2=CC(=CC=C2)N(C)C)NC(=O)C3=CC=C(C=C3)O
How it was run: as §1

[20] = compound: CC1=CC=C(C=C1)SC2=C3C=C(SC3=CN=C2)C(=O)N
How it was run: as §1

Measured: log2 fold change

AP4B1 (UniProt Q9Y6B7)
Sequence of UniProt Q9Y6B7 (Q9Y6B7 whole entry, looked up): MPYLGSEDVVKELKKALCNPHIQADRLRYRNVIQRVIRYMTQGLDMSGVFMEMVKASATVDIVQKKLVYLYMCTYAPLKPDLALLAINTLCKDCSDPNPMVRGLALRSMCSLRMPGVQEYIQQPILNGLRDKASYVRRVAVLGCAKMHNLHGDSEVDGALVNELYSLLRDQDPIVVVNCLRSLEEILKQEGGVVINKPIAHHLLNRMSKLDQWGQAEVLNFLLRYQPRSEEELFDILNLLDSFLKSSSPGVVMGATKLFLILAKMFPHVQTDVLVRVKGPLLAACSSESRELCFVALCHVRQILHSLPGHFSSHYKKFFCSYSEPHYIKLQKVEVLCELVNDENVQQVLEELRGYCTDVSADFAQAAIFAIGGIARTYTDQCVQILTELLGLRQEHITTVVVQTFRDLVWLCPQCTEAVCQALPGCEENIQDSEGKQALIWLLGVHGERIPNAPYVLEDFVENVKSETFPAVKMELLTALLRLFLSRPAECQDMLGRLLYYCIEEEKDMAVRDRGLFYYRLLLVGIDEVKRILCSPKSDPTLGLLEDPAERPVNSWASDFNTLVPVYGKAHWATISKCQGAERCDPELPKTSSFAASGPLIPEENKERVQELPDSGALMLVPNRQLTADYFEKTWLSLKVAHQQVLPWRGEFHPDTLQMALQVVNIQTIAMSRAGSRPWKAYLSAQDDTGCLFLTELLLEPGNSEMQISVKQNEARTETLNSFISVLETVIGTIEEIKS
inactive: [1] 0.021 | [2] -0.038 | [3] 0.016 | [4] 0.096 | [5] 0.038 | [6] 0.019 | [7] -0.022 | [8] -0.018 | [9] 0.188 | [10] 0.013 | [11] -0.028 | [12] -0.048 | [13] -0.044 | [14] 0 | [15] 0.034 | [16] 0.003 | [17] -0.027 | [18] -0.02 | [19] -0.041 | [20] -0.041

AKAP8L (UniProt Q9ULX6)
Sequence of UniProt Q9ULX6 (Q9ULX6 whole entry, looked up): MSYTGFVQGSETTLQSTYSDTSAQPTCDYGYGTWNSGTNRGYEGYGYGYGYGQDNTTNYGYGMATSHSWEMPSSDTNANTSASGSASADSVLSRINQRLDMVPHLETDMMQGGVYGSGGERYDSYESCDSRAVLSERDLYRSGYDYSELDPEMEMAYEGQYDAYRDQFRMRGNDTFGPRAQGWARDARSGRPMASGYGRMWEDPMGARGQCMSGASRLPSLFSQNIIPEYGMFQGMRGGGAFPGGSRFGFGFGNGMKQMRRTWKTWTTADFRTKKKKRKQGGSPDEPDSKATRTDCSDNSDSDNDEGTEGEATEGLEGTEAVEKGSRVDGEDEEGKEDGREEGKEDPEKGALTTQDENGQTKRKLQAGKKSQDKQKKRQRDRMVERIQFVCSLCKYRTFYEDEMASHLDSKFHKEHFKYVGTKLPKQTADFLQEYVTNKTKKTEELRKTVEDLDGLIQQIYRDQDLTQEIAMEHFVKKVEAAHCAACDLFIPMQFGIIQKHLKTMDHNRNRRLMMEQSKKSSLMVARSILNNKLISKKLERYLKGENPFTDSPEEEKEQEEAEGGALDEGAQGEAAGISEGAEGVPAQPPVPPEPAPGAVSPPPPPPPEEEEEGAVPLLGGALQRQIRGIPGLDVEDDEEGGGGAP
active: [18] -0.271
inactive: [1] 0.061 | [2] 0.093 | [3] 0.032 | [4] 0.002 | [5] 0.017 | [6] 0 | [7] -0.022 | [8] 0.029 | [9] -0.032 | [10] -0.002 | [11] 0 | [12] -0.046 | [13] 0.002 | [14] -0.019 | [15] 0.009 | [16] -0.02 | [17] 0.003 | [19] 0.046 | [20] 0.032

ALKBH4 (UniProt Q9NXW9)
Sequence of UniProt Q9NXW9 (Q9NXW9 whole entry, looked up): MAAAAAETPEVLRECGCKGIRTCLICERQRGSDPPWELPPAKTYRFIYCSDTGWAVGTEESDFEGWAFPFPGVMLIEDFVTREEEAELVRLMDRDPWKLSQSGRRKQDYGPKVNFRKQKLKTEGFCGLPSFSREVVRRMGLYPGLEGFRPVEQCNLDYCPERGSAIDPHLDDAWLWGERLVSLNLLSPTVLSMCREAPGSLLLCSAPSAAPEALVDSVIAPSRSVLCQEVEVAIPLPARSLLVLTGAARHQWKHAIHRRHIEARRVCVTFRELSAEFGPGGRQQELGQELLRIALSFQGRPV
inactive: [1] 0.014 | [2] -0.073 | [3] 0.026 | [4] -0.011 | [5] 0.017 | [6] -0.052 | [7] -0.069 | [8] 0 | [9] 0.019 | [10] 0.003 | [11] 0.076 | [12] 0.056 | [13] 0.032 | [14] 0.003 | [15] -0.031 | [16] 0.031 | [17] -0.036 | [18] 0.004 | [19] -0.006 | [20] 0.002

ANLN (UniProt Q9NQW6)
Sequence of UniProt Q9NQW6 (Q9NQW6 whole entry, looked up): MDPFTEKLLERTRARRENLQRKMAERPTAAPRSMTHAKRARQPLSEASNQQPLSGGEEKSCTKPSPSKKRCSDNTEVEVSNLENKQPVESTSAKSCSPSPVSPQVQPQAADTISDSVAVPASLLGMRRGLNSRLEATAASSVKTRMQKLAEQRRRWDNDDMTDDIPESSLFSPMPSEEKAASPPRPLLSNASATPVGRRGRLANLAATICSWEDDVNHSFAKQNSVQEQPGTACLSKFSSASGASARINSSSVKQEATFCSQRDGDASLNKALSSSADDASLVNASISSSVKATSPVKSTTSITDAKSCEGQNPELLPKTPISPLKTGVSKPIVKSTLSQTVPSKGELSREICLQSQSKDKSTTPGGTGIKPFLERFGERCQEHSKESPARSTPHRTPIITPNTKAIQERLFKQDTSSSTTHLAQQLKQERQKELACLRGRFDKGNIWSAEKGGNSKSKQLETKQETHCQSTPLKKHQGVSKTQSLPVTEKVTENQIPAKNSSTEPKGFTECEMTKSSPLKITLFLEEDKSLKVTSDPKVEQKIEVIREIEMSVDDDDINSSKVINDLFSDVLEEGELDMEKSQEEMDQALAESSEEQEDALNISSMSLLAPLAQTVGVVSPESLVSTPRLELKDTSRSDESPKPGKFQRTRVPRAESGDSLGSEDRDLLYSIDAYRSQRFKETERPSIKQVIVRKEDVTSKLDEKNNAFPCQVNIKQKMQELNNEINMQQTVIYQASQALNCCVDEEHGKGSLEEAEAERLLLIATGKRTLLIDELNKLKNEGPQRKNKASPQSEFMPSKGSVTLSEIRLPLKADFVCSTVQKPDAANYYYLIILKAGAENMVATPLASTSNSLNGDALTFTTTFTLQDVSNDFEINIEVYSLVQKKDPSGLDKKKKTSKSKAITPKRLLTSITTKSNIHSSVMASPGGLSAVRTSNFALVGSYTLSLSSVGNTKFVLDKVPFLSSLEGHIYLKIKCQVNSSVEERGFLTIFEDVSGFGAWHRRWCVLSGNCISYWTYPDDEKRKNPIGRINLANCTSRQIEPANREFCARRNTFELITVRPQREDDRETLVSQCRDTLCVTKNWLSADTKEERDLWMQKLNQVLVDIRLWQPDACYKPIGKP
inactive: [1] -0.006 | [2] -0.142 | [3] 0.007 | [4] -0.019 | [5] -0.072 | [6] 0.01 | [7] -0.019 | [8] -0.045 | [9] -0.002 | [10] -0.017 | [11] 0.025 | [12] -0.027 | [13] 0.02 | [14] -0.001 | [15] -0.014 | [16] 0.02 | [17] -0.01 | [18] 0.026 | [19] 0.029 | [20] -0.04

AKAP8 (UniProt O43823)
Sequence of UniProt O43823 (O43823 whole entry, looked up): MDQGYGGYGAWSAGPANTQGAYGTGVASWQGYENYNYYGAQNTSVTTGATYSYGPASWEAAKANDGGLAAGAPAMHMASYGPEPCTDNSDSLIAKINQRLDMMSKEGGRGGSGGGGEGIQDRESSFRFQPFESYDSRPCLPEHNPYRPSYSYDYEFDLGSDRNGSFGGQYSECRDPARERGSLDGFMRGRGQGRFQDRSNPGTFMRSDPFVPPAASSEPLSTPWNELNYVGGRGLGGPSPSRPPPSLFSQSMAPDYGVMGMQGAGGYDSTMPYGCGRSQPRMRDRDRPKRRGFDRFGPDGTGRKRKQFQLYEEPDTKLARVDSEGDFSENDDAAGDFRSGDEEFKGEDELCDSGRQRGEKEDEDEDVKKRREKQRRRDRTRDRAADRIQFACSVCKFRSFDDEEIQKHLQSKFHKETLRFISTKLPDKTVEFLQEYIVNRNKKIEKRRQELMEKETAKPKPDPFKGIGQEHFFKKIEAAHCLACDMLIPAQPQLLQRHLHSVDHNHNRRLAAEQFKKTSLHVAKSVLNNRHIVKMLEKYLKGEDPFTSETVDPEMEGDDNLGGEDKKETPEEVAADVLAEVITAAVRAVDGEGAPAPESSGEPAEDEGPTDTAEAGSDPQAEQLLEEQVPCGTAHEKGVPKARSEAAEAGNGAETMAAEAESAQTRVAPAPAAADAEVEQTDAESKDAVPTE
inactive: [1] -0.015 | [2] 0.002 | [3] 0.038 | [4] -0.005 | [5] -0.04 | [6] 0.045 | [7] -0.047 | [8] 0.044 | [9] 0 | [10] 0.089 | [11] 0 | [12] -0.019 | [13] -0.039 | [14] -0.084 | [15] -0.009 | [16] 0.076 | [17] -0.056 | [18] -0.158 | [19] 0.016 | [20] -0.03

AK2 (UniProt P54819)
inactive: [1] -0.011 | [2] -0.052 | [3] 0.035 | [4] -0.002 | [5] 0.002 | [6] 0.016 | [7] 0.014 | [8] -0.008 | [9] -0.002 | [10] 0.005 | [11] 0.054 | [12] -0.022 | [13] -0.013 | [14] 0.027 | [15] 0.018 | [16] -0.018 | [17] 0.003 | [18] -0.018 | [19] -0.031 | [20] -0.024

ARL1 (UniProt P40616)
Sequence of UniProt P40616 (P40616 whole entry, looked up): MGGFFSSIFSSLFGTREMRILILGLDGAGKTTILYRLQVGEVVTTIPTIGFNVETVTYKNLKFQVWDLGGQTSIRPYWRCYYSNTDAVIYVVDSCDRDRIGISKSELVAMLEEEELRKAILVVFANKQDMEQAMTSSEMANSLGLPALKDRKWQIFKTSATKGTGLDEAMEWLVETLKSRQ
inactive: [1] 0.006 | [2] -0.212 | [3] 0.037 | [4] -0.022 | [5] -0.03 | [6] -0.013 | [7] -0.018 | [8] -0.046 | [9] 0.025 | [10] 0.053 | [11] -0.029 | [12] -0.005 | [13] 0.027 | [14] -0.001 | [15] -0.017 | [16] 0.098 | [17] -0.026 | [18] 0.134 | [19] -0.021 | [20] -0.027

AFF1 isoform 2 (UniProt P51825)
Sequence of UniProt P51825 (P51825 whole entry, looked up): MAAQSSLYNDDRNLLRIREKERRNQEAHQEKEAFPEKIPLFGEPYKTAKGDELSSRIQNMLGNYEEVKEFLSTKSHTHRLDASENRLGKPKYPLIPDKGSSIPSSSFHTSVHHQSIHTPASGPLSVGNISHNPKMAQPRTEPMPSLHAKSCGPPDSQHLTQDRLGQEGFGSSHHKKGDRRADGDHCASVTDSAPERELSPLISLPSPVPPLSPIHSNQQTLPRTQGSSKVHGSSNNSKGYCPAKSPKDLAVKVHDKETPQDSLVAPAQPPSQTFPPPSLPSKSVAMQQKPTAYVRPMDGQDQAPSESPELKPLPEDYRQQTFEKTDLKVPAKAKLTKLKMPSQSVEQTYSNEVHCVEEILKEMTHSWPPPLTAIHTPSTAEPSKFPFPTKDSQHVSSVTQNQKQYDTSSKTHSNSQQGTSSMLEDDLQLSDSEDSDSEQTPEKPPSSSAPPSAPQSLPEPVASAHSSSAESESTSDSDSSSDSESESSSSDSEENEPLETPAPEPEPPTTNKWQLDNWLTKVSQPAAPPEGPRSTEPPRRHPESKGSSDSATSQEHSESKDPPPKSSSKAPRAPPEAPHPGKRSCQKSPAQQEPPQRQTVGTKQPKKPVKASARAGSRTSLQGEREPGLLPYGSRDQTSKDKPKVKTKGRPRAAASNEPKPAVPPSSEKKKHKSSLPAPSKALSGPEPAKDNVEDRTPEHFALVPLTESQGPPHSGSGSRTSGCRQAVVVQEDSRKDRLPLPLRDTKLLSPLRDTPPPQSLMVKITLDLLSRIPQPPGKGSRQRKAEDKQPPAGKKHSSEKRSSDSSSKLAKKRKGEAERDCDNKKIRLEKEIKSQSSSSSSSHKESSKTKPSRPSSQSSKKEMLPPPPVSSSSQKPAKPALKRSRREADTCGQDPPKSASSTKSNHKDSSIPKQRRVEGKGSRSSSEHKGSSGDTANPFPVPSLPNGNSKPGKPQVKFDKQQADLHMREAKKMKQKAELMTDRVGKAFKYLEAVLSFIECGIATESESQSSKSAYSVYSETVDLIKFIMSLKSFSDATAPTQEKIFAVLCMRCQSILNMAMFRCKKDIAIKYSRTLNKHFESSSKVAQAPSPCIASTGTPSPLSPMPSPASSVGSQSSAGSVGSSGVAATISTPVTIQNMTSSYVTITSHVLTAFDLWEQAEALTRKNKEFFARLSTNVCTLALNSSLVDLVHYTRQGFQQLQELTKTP
inactive: [1] -0.001 | [2] -0.085 | [3] 0.027 | [4] 0.071 | [5] -0.068 | [6] -0.007 | [7] -0.041 | [8] -0.002 | [9] 0.005 | [10] 0.021 | [11] 0.136 | [12] -0.028 | [13] 0.078 | [14] -0.02 | [15] -0.001 | [16] 0.037 | [17] -0.047 | [18] 0.023 | [19] 0.02 | [20] -0.002
